# Measured values as given in PubChem BioAssay (EPA / NIEHS).
# Calls of active or inactive are those of the source. The calls were made as follows: active = hit-call score of the fitted dose curve at least 0.9, where 1 is the maximum; inactive = score below 0.9.
# Target: Hepatocyte nuclear factor 6 (Homo sapiens) (UniProt Q9UBC0)
# Assay: ATG_HNF6_CIS: Attagene CIS-FACTORIAL HepG2 Assay for human Hepatocyte Nuclear Factor 6 (HNF6) (AID 2282952)
# Conditions: HepG2 Attagene cis-factorial HNF6 reporter transcription; actives raise or lower the signal
# Procedure, shortened: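 Multiplexed mRNA reporter assay in transfected HepG2; 24 h dosing; RT-PCR plus capillary electrophoresis fluorescence; DMSO-referenced bidirectional curve fitting.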
# Sequence of Hepatocyte nuclear factor 6 (Homo sapiens) (Q9UBC0 whole entry, looked up): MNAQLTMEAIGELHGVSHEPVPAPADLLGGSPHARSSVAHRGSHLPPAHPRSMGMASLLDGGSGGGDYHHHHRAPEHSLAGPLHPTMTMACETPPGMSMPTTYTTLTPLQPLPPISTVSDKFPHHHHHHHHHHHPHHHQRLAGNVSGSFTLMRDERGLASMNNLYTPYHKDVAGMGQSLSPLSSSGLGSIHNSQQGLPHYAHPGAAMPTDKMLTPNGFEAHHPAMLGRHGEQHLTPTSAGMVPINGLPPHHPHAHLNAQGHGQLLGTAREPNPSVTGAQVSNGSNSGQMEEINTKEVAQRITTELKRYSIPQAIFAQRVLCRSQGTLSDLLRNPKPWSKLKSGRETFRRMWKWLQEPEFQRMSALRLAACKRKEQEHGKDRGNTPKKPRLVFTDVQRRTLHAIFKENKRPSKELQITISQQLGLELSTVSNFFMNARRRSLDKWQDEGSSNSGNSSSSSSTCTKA
Compound,outcome,AC50
CCCCCCCCCCCC#N,inactive,–
O=C(NC(=O)c1c(F)cccc1F)Nc1ccc(Oc2ccc(C(F)(F)F)cc2Cl)cc1F,inactive,–
CC1CCCC1.[C-]#[O+].[C-]#[O+].[C-]#[O+].[Mn],inactive,–
CCCCNP(N)(N)=S,inactive,–
CC(=O)C=Cc1ccccc1,–,179 µM (active)
CCC(=O)c1ccc(Cl)cc1,inactive,–
Nc1ccccc1C(=O)Oc1ccc2ccccc2c1,inactive,–
C=CC(=O)OC,inactive,–
CC(C)CCCCCCCOC(=O)c1ccccc1C(=O)OCCCCCCCC(C)C,inactive,–
N#CCNCC#N,inactive,–
CN(C)N,inactive,–
CN1C[C@H](C(=O)N[C@]2(C)O[C@@]3(O)[C@@H]4CCCN4C(=O)[C@H](Cc4ccccc4)N3C2=O)C=C2c3cccc4[nH]cc(c34)C[C@H]21,inactive,–
O=[N+]([O-])C=Cc1ccccc1,inactive,–
Nc1ccc(Cl)c(Cl)c1,inactive,–
CCCCOP(=O)(O)OCCCC,inactive,–
O=C(O)CCl,inactive,–
CC(O)CN(CC(C)O)CC(C)O (configuration not stated),inactive,–
Nc1cc(Cl)cc(Cl)c1,inactive,–
O=[N+]([O-])c1ccc(Cl)cc1,inactive,–
Cc1ccc(C)c2ccccc12,inactive,–
C=CCO,inactive,–
COC(=O)COc1ccc(Cl)cc1Cl,inactive,–
[CH3][Sn]([Cl])([Cl])[Cl],inactive,–
CC(=O)c1cc2c(cc1C)C(C)(C)C(C)CC2(C)C (configuration not stated),–,171 µM (active)
Nc1ccc(-c2ccc(N)c(N)c2)cc1N,inactive,–
c1cc(OCC2CO2)ccc1Cc1ccc(OCC2CO2)cc1 (configuration not stated),–,45.8 µM (active)
C=CC(=O)OCCCCOC(=O)C=C,inactive,–
